# Assay results taken from PubChem BioAssay (Tox21).
# Records with an inconclusive call do not appear. A call without a number means that no potency is given here. Values without a mark were called inactive. Active and inactive are the calls of the source. Calls follow the shape of the dose curve; as a rule, active = well fitted curve in the direction sought with a large enough effect in the repeat runs; inconclusive = weak or mixed curves; inactive = no such curve, though single readings can be large; an effect the other way counts as inactive or inconclusive.
# Experiments:
# [1] = qHTS RealTime-Glo MT Cell Viability Assay in HepG2 cells - 40 hour (AID 1224870); also: nearly all actives have a fitted effect of over 50% in size
# Outline: (§1)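 HepG2 cells (600/well) mixed with RealTime-Glo MT reagent, settled 5 h at 37 C/5% CO2 before compound addition. Nonlytic NanoLuc luminescence from viable-cell prosubstrate reduction read repeatedly during 40 h treatment at 37 C.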
# [2] = A CellTox Green Cytotoxicity Assay to monitor cytotoxicity in HEK293 cells - 40 hour (AID 1224871); also: nearly all actives have a fitted effect of over 45% in size; also: potency is read from the fitted curve at half-maximal effect
# Outline: (§2)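 HEK293 cells premixed with CellTox Green dye were seeded at 600 cells/well and left 5 h at 37 C/5% CO2 before pin transfer of 23 nL compound in DMSO. Fluorescence from dye bound to dead-cell DNA was read during 40 h treatment.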
# [3] = qHTS RealTime-Glo MT Cell Viability Assay in HEK293 cells - 16 hour (AID 1224872); also: top concentration of the series differs between compounds; nearly all actives have a fitted effect of over 50% in size
# Outline: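 Nonlytic real-time viability readout: viable cells convert prosubstrate to NanoLuc substrate, giving luminescence proportional to live cell number. HEK293, 600 cells/well, compound added after 5 h, continuous culture at 37 C.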
# [4] = qHTS RealTime-Glo MT Cell Viability Assay in HepG2 cells - 8 hour (AID 1224873); also: nearly all actives have a fitted effect of over 55% in size
# Outline: as §1
# [5] = qHTS RealTime-Glo MT Cell Viability Assay in HEK293 cells - 40 hour (AID 1224874); settings: RealTime-Glo luminescence; max response: hits give low values; also: nearly all actives have a fitted effect of over 50% in size
# Outline: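 HEK293 cells mixed with RealTime-Glo reagents (NanoLuc plus cell-permeant prosubstrate) at 600 cells/well, preincubated 5 h at 37 C/5% CO2, then given 23 nL compound in DMSO. Nonlytic luminescence from viable cells was read at 0, 8, 16, 24, 32 and 40 h.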
# [6] = A CellTox Green Cytotoxicity Assay to monitor cytotoxicity in HEK293 cells - 24 hour (AID 1224875); also: nearly all actives have a fitted effect of over 45% in size; also: potency is read from the fitted curve at half-maximal effect; as to activity change: series mostly up to about 77 µM
# Outline: as §2
# [7] = A CellTox Green Cytotoxicity Assay to monitor cytotoxicity in HepG2 cells - 16 hour (AID 1224876); also: nearly all actives have a fitted effect of over 45% in size
# Outline: (§3)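 HepG2 cells were seeded together with the CellTox Green dye at 600 cells/well, left 5 h at 37 C/5% CO2, then given compounds in DMSO. Fluorescence from dye bound to dead-cell DNA was read repeatedly over 40 h of treatment at 37 C.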
# [8] = qHTS RealTime-Glo MT Cell Viability Assay in HepG2 cells - 32 hour (AID 1224877); also: nearly all actives have a fitted effect of over 55% in size
# Outline: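 Luminescence read-out: viable HepG2 cells reduce a prosubstrate to a NanoLuc substrate, giving a signal proportional to live cell number. Reads taken at 0, 8, 16, 24, 32 and 40 h of compound exposure at 37 C.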
# [9] = A CellTox Green Cytotoxicity Assay to monitor cytotoxicity in HepG2 cells - 24 hour (AID 1224878); also: nearly all actives have a fitted effect of over 45% in size
# Outline: as §3
SMILES,Potency [1],Potency [2],Potency [3],outcome [4],max response [5] [%],Potency [6],Potency [7],Potency [8],Potency [9],"activity change, negative = cytotoxic [1]",cytotoxicity increase [2],"activity change, negative = cytotoxicity [3]","viability change, negative = cytotoxic [4]",activity change [6],cytotoxicity increase [7],"activity change, negative = cytotoxic [8]",cytotoxicity [9]
Clc1cccc(-c2cc(Cl)cc(Cl)c2)c1,inactive,37.5 µM (active),inactive,inactive,-9.77,42.1 µM (active),inactive,inactive,,,,,,,,,
NCCCN1CCN(CCCN)CC1,inactive,inactive,inactive,inactive,6.33,inactive,inactive,inactive,,,,,,,,,
C=Cc1ccccc1,inactive,inactive,inactive,inactive,10.3,inactive,inactive,inactive,inactive,,,,,,,,
CCCCNC(=S)NCCCC,inactive,inactive,inactive,inactive,-21.7,inactive,inactive,inactive,inactive,,,,,,,,
O=C1CCN(c2ccccc2)N1,inactive,inactive,inactive,inactive,4.28,inactive,inactive,inactive,inactive,,,,,,,,
COC(=O)/C=C(/C)N,inactive,inactive,inactive,inactive,5.09,inactive,inactive,inactive,inactive,,,,,,,,
NC(Cc1ccc(F)cc1)C(=O)O (stereo not given),,,,,2.65,,,,,-10.7% [at 6.97 µM],10% [at 6.97 µM],1.36% [at 6.97 µM],1.3% [at 6.97 µM],"11.7% [at 6.97 µM, hits give high values]",8.03% [at 6.97 µM],-6.06% [at 6.97 µM],7.85% [at 6.97 µM]
CC(C)(C)c1cccc(O)c1,inactive,inactive,inactive,inactive,-6.86,inactive,inactive,inactive,,,,,,,,,
CCCOc1ccc2c(c1)CC[C@@H]1[C@@H]2CC[C@]2(C)C(OC)CC[C@@H]12 (stereo not given in full),inactive,inactive,inactive,inactive,6.13,inactive,inactive,inactive,inactive,,,,,,,,
O=C1CCCCC1C1CCCCC1 (stereo not given),inactive,inactive,inactive,inactive,11.8,inactive,inactive,inactive,inactive,,,,,,,,
OC[C@H]1O[C@@H](O[C@H]2[C@H](O)[C@@H](O)[C@H](O)O[C@@H]2CO)[C@H](O)[C@@H](O)[C@H]1O,inactive,inactive,inactive,inactive,0.3,inactive,inactive,inactive,inactive,,,,,,,,
COc1cc(C)ccc1C(C)C,inactive,inactive,inactive,inactive,3.29,inactive,inactive,inactive,inactive,,,,,,,,
